Source: PubChem BioAssay AID743395 (Broad Institute, 2014)
About 480 (40%) of roughly 1,200 compounds were called active. No rule for the calls is given here. So high a share suggests a set chosen from earlier hits. A selection follows. Entries with a potency or affinity are not part of this list.

test: viability loss in human hepatoma cells – cell-based, CellTiter-Glo luminescence, cherry-pick, set 2, cytotoxicity control, dose response (AID 743395); conditions: HepG2 viability, CellTiter-Glo ATP luminescence, 72 h; series mostly up to 26 µM; activity change, negative = cytotoxicity: at the top concentration;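 also: 0% = neutral control wells and -100% = positive control wells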

SMILES	activity change, negative = cytotoxicity
COc1ccc(S(=O)(=O)N2CCN(CCOc3ccccc3Cl)CC2)cc1OC	-28.1% (inactive)
CCCCN1C(=O)/C(=C/C=C2\Oc3ccccc3N2CC)SC1=S	-19.4% (inactive)
COc1cc(/C=C2\SC(=S)N(NC(=O)c3ccncc3)C2=O)ccc1O	-8.91% (inactive)
O=C(CCNS(=O)(=O)c1cccc(C(F)(F)F)c1)NC1CC1	2.26% (inactive)
Clc1ccc(CSc2nncn2-c2ccc3c(c2)OCCO3)cc1	-6.14% (inactive)
O=C(c1cccnc1)N1CC[C@@H]2[C@H](CO)Nc3ccc(C4=CCCCC4)cc3[C@@H]21	-8.51% (inactive)
COc1ccc(S(=O)(=O)N2CC[C@@H]3[C@@H](CO)Nc4ccc(C5=CCCCC5)cc4[C@@H]32)cc1	-2.3% (inactive)
O=S(=O)(c1ccc(F)cc1)N1CC[C@@H]2[C@@H](CO)Nc3ccc(-c4ccc(F)cc4)cc3[C@@H]21	-28.2% (inactive)
COc1ccc(S(=O)(=O)N2CC[C@@H]3[C@@H](CO)Nc4ccc(-c5ccc(C#N)cc5)cc4[C@@H]32)cc1	-18.6% (inactive)
Cc1ccc(S(=O)(=O)N2CCN(C(=O)CN(Cc3ccco3)Cc3cccs3)CC2)cc1	-9.06% (inactive)
CCN(C(=O)COC(=O)c1cccc2ccccc12)c1c(N)n(Cc2ccccc2)c(=O)[nH]c1=O	0.991% (inactive)
O=C(Nc1ccc(F)cc1)C1CCN(C(=O)c2ccc(F)cc2)CC1	-3.03% (inactive)
COc1cccc(-c2nnc(SCC(=O)NC3CCS(=O)(=O)C3)n2C)c1 (stereo not given)	12.4% (inactive)
O=C(NCc1ccccn1)c1n[nH]c(=O)c2ccccc12	0.51% (inactive)
CCC(=O)c1ccc(OCC(=O)OCC(=O)N2CCc3ccccc3C2)cc1	-7.38% (inactive)
O=C(Cc1ccsc1)OCC(=O)c1ccccc1	-3.91% (inactive)
CCN(CC)c1ccc2c(cc1=O)[C@@H](NC)CCc1cc(OC)c(OC)c(OC)c1-2	-9.08% (inactive)
COc1c(O[C@@H]2O[C@H](CO)[C@@H](O)[C@H](O)[C@H]2O)cc2c(c1OC)-c1ccc(SC)c(=O)cc1C(NC(C)=O)CC2 (stereo not given in full)	4.6% (inactive)
CN[C@H]1CCc2cc(OC)c(OC)c(OC)c2-c2ccc(N(C)CC(OC)OC)c(=O)cc21	-9.88% (inactive)
CO[C@H]1CN(C)C(=O)c2cc(NC(C)=O)ccc2OC[C@H](C)N(C(=O)c2ccncc2)C[C@H]1C	-5.17% (inactive)
CCOC(=O)CSC1=C(C#N)C(c2ccc(C)s2)CC(=O)N1 (stereo not given)	-40.3% (inactive)
CN(C(=O)c1ccccc1OC1CCN(S(C)(=O)=O)CC1)C1CCOC1 (stereo not given)	-1.38% (inactive)

SMILES	activity change, negative = cytotoxicity
COCCOC(=O)c1[nH]c2c(c1C)C(=O)CC(c1cccs1)C2 (stereo not given)	-10.6% (inactive)
Nc1ccn([C@@H]2O[C@H](C(=O)NCC(F)(F)F)[C@@H](O)[C@H]2O)c(=O)n1	-8.42% (inactive)
Nc1ccn([C@H]2C[C@H](O)[C@@H](CO)O2)c(=O)n1	1.56% (inactive)
O=C1C=CN(C2OC(CO)C(O)C2O)C(=O)C1 (stereo not given)	-15.5% (inactive)
Cc1ccc(C(=O)OCC(=O)NCc2cc(C)c(O)c(C)c2)cc1S(=O)(=O)N1CCCCC1	6.09% (inactive)
CC(OC(=O)CCCC(=O)Nc1ccc(F)cc1)C(=O)c1ccccc1 (stereo not given)	10.3% (inactive)
CC1Cc2ccccc2N1S(=O)(=O)c1cccc(C(=O)N2CCN(c3ncccn3)CC2)c1 (stereo not given)	-22.5% (inactive)
COc1ccccc1N1CCN(C(CNS(=O)(=O)c2cccs2)c2cccnc2)CC1 (stereo not given)	-8.06% (inactive)
CN(C[C@H](Cc1ccccc1)N(C[C@H](Cc1ccccc1)N(CCC(C)(C)C)N=O)N=O)N=O	-0.701% (inactive)
O=C1c2cccc3c(O)ccc(c23)C(=O)N1c1ccc(Cl)cc1	-9.52% (inactive)
N#CC1=C(N)OC2=C(CCc3ccccc32)C1c1ccccc1Cl (stereo not given)	3.32% (inactive)
COc1nc(N)nc(NC(=O)c2cccs2)c1N=O	-14.8% (inactive)
Cc1ccc(Cc2c(-c3ccc(C)cc3)nc3c(C)cc(Br)cn23)cc1	-4.39% (inactive)
CC(C)(C)NC(=O)c1cccc2c1-c1ccccc1C2=O	-12.1% [at 8 µM] (inactive)
CC1=C(C(=O)NC2CCCCC2C)C2(CCC(C)CC2)OC1=O (stereo not given)	-13% (inactive)
COc1ccc(C(C#N)CC(=O)c2ccc3c(c2)OCO3)cc1OC (stereo not given)	-3.73% (inactive)
Cc1cc(Br)cn2c(Cc3ccsc3)c(-c3ccc(F)cc3)nc12	0.336% (inactive)
Cc1cccc(OCC(=O)NNC(=O)c2ccc3nc[nH]c3c2)c1	-11.2% (inactive)
COc1ccc(C(=O)Nc2ccc(NC(=O)c3cccc(F)c3)cn2)cc1	-8.34% (inactive)
COc1ccc(C(=O)OCc2nc(N)nc(Nc3ccccc3C)n2)cc1OC	-13.4% (inactive)
COc1ccc(NC(=O)c2ccc(OCC3CCCO3)cc2)cc1OC (stereo not given)	0.664% (inactive)
CC(OC(=O)c1ccc(Cl)nc1)C(=O)NC(C)(C)C (stereo not given)	-2.04% (inactive)

SMILES	activity change, negative = cytotoxicity
NS(=O)(=O)c1cc(C2(O)NC(=O)c3ccccc32)ccc1Cl (stereo not given)	-3.58% (inactive)
CCNC(=O)C[C@@H]1C=C[C@@H](NC(=O)NC2CCCCC2)[C@H](CO)O1	-3.27% (inactive)
O=C(CSC1=NCCN1)Nc1cccc([N+](=O)[O-])c1	-21.5% (inactive)
COc1ccc([C@@H]2[C@@H]3C(=O)N(C(C)(C)C)C(=O)[C@@H]3[C@]3(Cc4ccccc4)C(=O)N(c4ccc(C(F)(F)F)cc4)C(=O)N23)cc1	-20.1% (inactive)
CCc1ccccc1N(C)S(=O)(=O)c1ccc(-c2cc(C)no2)s1	-15% (inactive)
Cc1ccc(OCCC(=O)NNC(=O)c2ccc(Br)cc2)cc1	-3.58% (inactive)
O=C(NCCCN1CCOCC1)c1sc2cc(Cl)ccc2c1Cl	-1.96% (inactive)
O=C(NCCCN1CCOCC1)c1cc(S(=O)(=O)N2CCOCC2)c(Cl)cc1Cl	-1.37% (inactive)
CN(C)CCCN1c2ccccc2Sc2ccccc21	-24.3% (inactive)
COC(=O)C1CC23C=CCN4CCC5(c6ccccc6NC15C2C)C43 (stereo not given)	-14.9% (inactive)
COc1ccccc1NC(=O)C(=O)NCC(c1ccco1)N1CCc2ccccc21 (stereo not given)	6.66% (inactive)
COc1ccc(C(=O)NCC(c2ccco2)N2CCc3ccccc32)cc1 (stereo not given)	-17.2% (inactive)
CCCc1nc(SC2CCCC2)c2c(=O)n(C)c(=O)n(C)c2n1	-17.4% (inactive)
COc1cc(OC)cc(C(=O)N2CC(=O)Nc3ccccc32)c1	-14% (inactive)
COc1ccc(NCC(=O)n2c(C)c(C)c3ccccc32)cc1	-2.65% (inactive)
COc1ccc(/C=C2/CCCc3ccccc3C2=O)cc1	-22.7% (inactive)
COC(=O)c1cn(C(=O)c2ccc(C)cc2C)c2ccccc12	-20.2% (inactive)
O=C(NCc1cccnc1)c1cc(C2CCCCN2C(=O)CCCc2ccccc2)on1 (stereo not given)	-5.42% (inactive)
Cc1ccc(C)c(NC(=O)CCC(=O)N/N=C/c2cc([N+](=O)[O-])ccc2O)c1	-10.3% (inactive)
CCCOCCOC(=O)c1[nH]c2c(c1C)C(=O)CC(c1cc(OC)ccc1OC)C2 (stereo not given)	1.47% (inactive)
COc1ccccc1/C=N/NC(=O)c1cc2c(OC)c(OC)ccc2[nH]1	-8.24% (inactive)
